MCF10A rerep: inducers of DNA re-replication in MCF 10A breast cells; MCF 10A DNA re-replication, Hoechst nuclear intensity, 48 h; Potency, µM (top dose mostly 46.1 µM), for inactives: at the highest dose activity, positive = re-replication, usual class: activators; 2.9% of 350,000 active; also: % of control where 0% means no effect; nearly all actives have a fitted effect of over 50% in size
ELG1 DNA repair: inhibitors of ELG1-dependent DNA repair in HEK293T cells | 2.3% of 330,000 active | HEK293T ELG1-luciferase reporter, luminescence, 16 h; DNA damage induced by 5-fluorouridine | Potency, µM (top dose mostly 46.1 µM), inactives show at the top dose activity change, negative = inhibition, most hits filed as inhibitors; also: % is scaled to controls: 0 for no effect and ±100 for the full control effect; nearly all actives have a fitted effect of over 55% in size
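Quantitative HTS, concentration-response format. 2,000 cells/well co-treated with 5-fluorouridine and compound, 16 hr in 5% CO2 at 37 °C; ONE-Glo luminescence read after 30 min.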
Gal4-VP16 FLuc: counter-screen for ROR gamma inhibitors: Gal4-VP16 reporter; 3.5% of 310,000 active; Potency, µM (doses to about 53.6 µM), for the others: at the top dose activity, negative = inhibition, usual class: inhibitors; Drosophila S2 Gal4-VP16 UAS-luciferase, luminescence, 20 h;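 also: Gal4-VP16 expression switched on by copper sulfate through the metallothionein promoter; % is scaled to controls: 0 for no effect and ±100 for the full control effect; nearly all actives have a fitted effect of over 50% in size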
RORgamma inh: ROR gamma (mouse) transcription inhibition. 5.4% of 310,000 active. AID 2551. Drosophila S2 Gal4-RORgamma UAS-luciferase reporter, 20 h. Potency, µM (titrated, usually from 53.6 µM), for the others: at the highest dose activity change, negative = inhibition, hits mostly inhibitors; also: % is scaled to controls: 0 for no effect and ±100 for the full control effect; nearly all actives have a fitted effect of over 60% in size
Target sequence (P51450 whole entry, looked up, the tested form may be a part): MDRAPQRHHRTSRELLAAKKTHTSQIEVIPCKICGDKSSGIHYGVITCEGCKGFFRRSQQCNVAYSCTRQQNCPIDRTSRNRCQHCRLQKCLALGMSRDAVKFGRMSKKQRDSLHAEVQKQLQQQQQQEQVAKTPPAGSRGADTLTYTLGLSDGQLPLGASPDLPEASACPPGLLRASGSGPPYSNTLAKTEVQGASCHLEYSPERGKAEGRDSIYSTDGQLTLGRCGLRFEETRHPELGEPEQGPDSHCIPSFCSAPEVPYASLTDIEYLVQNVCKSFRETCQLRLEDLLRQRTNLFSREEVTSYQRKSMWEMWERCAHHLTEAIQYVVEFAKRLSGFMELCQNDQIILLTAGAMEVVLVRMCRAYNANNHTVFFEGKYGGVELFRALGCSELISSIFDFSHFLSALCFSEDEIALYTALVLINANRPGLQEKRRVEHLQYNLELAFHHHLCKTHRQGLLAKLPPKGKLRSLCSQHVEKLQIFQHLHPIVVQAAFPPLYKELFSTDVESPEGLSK
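ROR gamma transcriptional activity was tracked as Gal4-UAS luciferase output in stably transfected Drosophila Schneider cells, with compound added 1 hr before 700 uM copper sulfate induction and a 20 hr ambient-temperature incubation.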
SW480 rereplic: DNA re-replication induction in SW480 cells; SW480 DNA re-replication, Hoechst DNA content imaging, 48 h; Potency, µM (top dose mostly 46.1 µM), for inactives: at the top dose re-replication activation, actives largely listed as activators; 1.8% of 340,000 active; also: % of control where 0% means no effect; nearly all actives have a fitted effect of over 55% in size
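DNA re-replication was detected as more nuclei of elevated Hoechst intensity after 48 hr exposure to compound (23 nL pinned per well of 250 cells).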
An asterisk follows results filed as active; ? = inconclusive; · = no result given; [ ] = remark or other dose. In the library only some 10% were active in any assay of this set; here they are far more common. Calls follow the shape of the dose curve; as a rule, active = well fitted curve in the direction sought with a large enough effect; inconclusive = small, poorly fitted or top-dose-only effect, or another doubt; inactive = no such curve, though single readings can be large; an effect the other way counts as inactive or inconclusive. Potency is read from the fitted curve at half-maximal effect.

SMILES	MCF10A rerep	ELG1 DNA repair	Gal4-VP16 FLuc	RORgamma inh	SW480 rereplic
CN(C)/C=N/C(=S)Nc1cc(Cl)cc(Cl)c1	-4%	0%	-1%[10 µM]	20%	-3%
COc1ccc(-c2[nH]c(-c3ccc(C(=O)O)cc3)nc2-c2ccccc2)cc1	15%	?	0%	19%	-20%
CCN(CC)c1ccc(CNc2nc3ccccc3n2CCN2CCOCC2)cc1	28%	?	-14%	11µM*	-13%
Cc1ccc(NC(=O)CCNC(=O)c2ccc(Br)cc2)cc1S(=O)(=O)N1CCOCC1	2%	?	·	·	1%
C=CCn1c(-c2ccncc2)n[nH]c1=S	?	0%	-18%	10µM*	0%
O=C(OCc1ccccc1)N(CCCCN(CCCNCc1ccccc1)C(=O)OCc1ccccc1)CCCNCc1ccccc1	5.8µM*	·	·	·	?
O=C(NC1CC1)C1=C[C@@H](c2c[nH]c3ccccc23)C[C@@H](OCCCCO)O1	-37%	8%	6%	15%	-2%
COc1ccc(Nc2nc3ccc(OC)cc3s2)cc1	?	?	-6%	?	-2%
COc1ccccc1C(=O)Nc1cc(C)ccc1NC(=O)c1ccco1	18%	-23%	2%	17%	1%
CCc1ccc(Oc2coc3cc(OCC(=O)Nc4cc(C)ccc4C)ccc3c2=O)cc1	?	11%	7.9µM*	25µM*	?
Cc1ccc(/C=N/Nc2ncc(Cl)cc2Cl)s1	-2%	?	7.1µM*	4.5µM*	5.8µM*
Cc1ccc(NC(=O)Nc2nnc(-c3ccccc3)o2)cc1	18%	?	-11%	-26%	-6%
Cc1ccc(C(=O)NC(=S)/C=C2\N(C)c3ccccc3C2(C)C)cc1	?	-12%	5.6µM*	7.1µM*	15%
CCOc1c(/C=C(\C#N)C(N)=O)c2ccccc2n1CC	?	13µM*	?	27%	·
O=c1c(O)c(-c2ccccc2)oc2cc(O)ccc12	·	·	1%	-37%	·
O=C1c2cccc3cccc(c23)C(=O)N1CC1CCN(S(=O)(=O)c2ccc(F)cc2)CC1	22%	21µM*	5%	29%	14%
C/C(=N\Nc1nc(-c2ccccc2O)nc2ccccc12)c1ccccc1	16%	1%	?	4.5µM*	15%
O=C(NNC1=C(C(=O)C(F)(F)F)CCC1)c1cccc(O)c1	?	-19%	3.5µM*	5µM*	?
COc1ccc(-n2c(C)cc(C(=O)CCl)c2C)cc1	6.5µM*	28%	?	13µM*	2.6µM*
O=C(Nc1ccc(Cl)cc1)Nc1nc(-c2ccccc2)cs1	0.58µM*	-5%	-15%	8%	-8%
FC(F)(F)c1ccccc1-c1nccc(N2CCNCC2)n1	·	·	-3%	-26%	·
Cc1ccc(NP(=O)(c2ccc(N(C)C)cc2NC(=O)c2cccs2)N2CCOCC2)cc1Cl (configuration not stated)	3%	16µM*	14%	?	?
COc1ccc(C(=O)/C=C/C(=O)N(Cc2ccc3c(c2)OCO3)C(C(=O)NC2CCCCC2)c2ccncc2)c(O)c1 (configuration not stated)	?	7.3µM*	?	?	?
Cc1cc(OC(F)F)ccc1NC(=S)NC1CCCC1	9%	-5%	7.1µM*	2.5µM*	?
O=C(/C=C/c1ccco1)Nc1scc(-c2ccccc2)c1C(=O)O	-1%	?	?	10µM*	-2%
SMILES	MCF10A rerep	ELG1 DNA repair	Gal4-VP16 FLuc	RORgamma inh	SW480 rereplic
CCCCN(Cc1ccco1)C(=O)Cn1ncc2c(=O)oc3ccc(C)cc3c21	-3%	1%	-3%	1.4µM*	-9%
O=C(O)C1NCCc2ccccc21 (configuration not stated)	-6%	-4%	3%	-25%	0%
N#CCCN(C(=O)Nc1ccccc1)c1ccccc1	0%	5%	-2%	-1%	-5%
CCOC(=O)C1CCCN(C(=O)c2cccc(N3C(=O)c4ccccc4C3=O)c2)C1 (configuration not stated)	2%	4%	·	·	-9%
CC(C)N(C)C	·	·	-7%	1%	·
CCOC(=O)c1c(SC)n(-c2ccccc2)c(=S)n(-c2ccccc2)c1=O	8%	14%	0%	1%	-7%
O=C1CSC(c2ccc([N+](=O)[O-])cc2)N1c1ccccc1F (configuration not stated)	-5%	6%	8%	37%	-15%
Cc1cccn2c(=O)c3cc(C#N)c(=N)n(Cc4cccnc4)c3nc12	0%	·	·	·	1%
COc1cccc2oc(-c3ccc(O)cc3)cc(=O)c12	·	·	?	-33%	·
OCCC1CN(Cc2cccn2-c2cccnc2)CCN1C1CCCC1 (configuration not stated)	11%	12%	-7%	-12%	3%
CN1CCN(C(=S)NC(=O)/C=C/c2ccccc2)CC1	-11%	20%	?	11µM*	5%
COc1ccc(NC(=O)/C(Cl)=C(/Cl)S(=O)(=O)Cc2ccc(C)cc2)cn1	?	?	3.2µM*	4.5µM*	2.6µM*
CCc1ccc(N2C(=O)C(Cl)=C(N3CCOCC3)C2=O)cc1	8%	12%	13µM*	30%	-4%
Cc1ccc(CN2CCCN(C)CC2)c(C)c1	21µM*	-10%	-10%	-21%	-1%
CCc1ccc(/C=N/NC(=O)c2cc(C3CC3)nc3ccccc23)s1	7.3µM*	?	1.8µM*	1.3µM*	18µM*
Cc1nc(SCC(=O)Nc2nc3ccccc3s2)c(C#N)c(C)c1C	6.5µM*	5.2µM*	?	0.35µM*	5.8µM*
CC(C)C(=O)Nc1ccc(N2CCCC2)c(Cl)c1	-2%	?	-1%	-32%	13%
Cc1ccc(C(C)C)cc1OCC(=O)Nc1ccc(N2CCCCC2)cc1	6%	-3%	·	·	2%
CCC1(C)N=C(c2ccc3c(c2)OCO3)CC(c2ccccc2O)N1 (configuration not stated)	7.3µM*	?	9%	?	15µM*
Cc1ccc(CCNS(=O)(=O)c2cc3c(cc2C)n(C)c(=O)c(=O)n3C)cc1	0%	6%	-6%	?	-3%
COc1cc(C(=O)COC(=O)C2CC2(Cl)Cl)cc(OC)c1OC (configuration not stated)	-2%	-2%	·	·	3%
COc1ccc2[nH]c3c(=O)n(Cc4ccc(C(=O)N5CCC(C(N)=O)CC5)cc4)c(=S)[nH]c3c2c1	?	8.2µM*	-8%	0%	75%
O=S(=O)(c1ccc2ccccc2c1)n1cccn1	-2%	-3%	-1%	15%	6%
